Bioassay records as filed in PubChem.
Sampled rows, rich in hits. Any-hit rate of the full collection: about 7.4%.
SMN2 splice enh: enhancers of SMN2 splice variant expression | 2.8% of 210,000 active | Potency, µM (series often up to 46.1 µM), without a hit: top-dose activity change, positive = activation, usual class: activators | HEK293 SMN2-luciferase splicing reporter, luminescence, 30-36 h; also: % of control where 0% means no effect; nearly all actives have a fitted effect of over 55% in size
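HEK293 cells carry an SMN2 […]–luciferase reporter in which exon 7 inclusion puts luciferase in frame. Cells were plated 10-12 h before compound addition, then incubated 30-36 h at 37C. ONE-Glo luminescence was read; sodium butyrate at 4.5 mM final served as control.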
ELG1 genotox: induces genotoxicity in HEK293T cells with luciferase-tagged ELG1; 1.3% of 330,000 active; HEK293T ELG1-luciferase reporter, luminescence, 16 h; AID 504466; Potency, µM (doses to about 46 µM), inactives show at the highest dose activity change, positive = activation, most hits filed as activators; also: % of control where 0% means no effect; nearly all actives have a fitted effect of over 60% in size
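Step 1: seed 2,000 HEK293T ELG1-luciferase cells per well. Step 2: add compound or DMSO, incubate 16 hr at 37 °C. Step 3: ONE-Glo, 30 min at room temperature, read luminescence.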
p53 reactivation: re-activators of mutant p53; Potency, µM (series often up to 92.2 µM), for the others: at the highest dose activity change, positive = activation, actives largely listed as activators; AID 504706; 0.063% of 320,000 active; H1299 p53-A138V BP100-luciferase reporter, luminescence, 24 h; also: % of control where 0% means no effect; nearly all actives have a fitted effect of over 45% in size
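H1299 (p53-null), stable ts p53-A138V + BP100-Luc; 1000 cells/well, Opti-MEM/10% FBS; cpd 4 pt, 1:5; 24 h, 37 deg C, 5% CO2; detection reagent 10 min RT; luminescence.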
NPC1 prom act: activates the NPC1 promoter; AID 485313; Huh7 NPC1 promoter luciferase reporter, 24 h; 2.4% of 320,000 active; Potency, µM (series often up to 9.22 µM), for inactives: at the highest dose activation, usual class: activators; also: % of control where 0% means no effect; nearly all actives have a fitted effect of over 60% in size
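In 1536-well qHTS, Huh7 cells harboring an NPC1 promoter–luciferase construct received compound for 24 h; activation was quantified by luminescence following luciferase reagent addition.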
FLuc modulator: counter-screen for miR-21 project: firefly luciferase inhibitors or activators. 6.9% of 360,000 active. Potency, µM (highest dose often 57.5 µM), inactives show top-dose activity change, negative = inhibition, actives largely listed as inhibitors. purified FLuc, Km substrates, luminescence inhibition. AID 588342. P08659;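 also: plate controls were vehicle for no effect and reference inhibitor for full effect; nearly all actives have a fitted effect of over 55% in size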
Target sequence (P08659 whole entry, looked up): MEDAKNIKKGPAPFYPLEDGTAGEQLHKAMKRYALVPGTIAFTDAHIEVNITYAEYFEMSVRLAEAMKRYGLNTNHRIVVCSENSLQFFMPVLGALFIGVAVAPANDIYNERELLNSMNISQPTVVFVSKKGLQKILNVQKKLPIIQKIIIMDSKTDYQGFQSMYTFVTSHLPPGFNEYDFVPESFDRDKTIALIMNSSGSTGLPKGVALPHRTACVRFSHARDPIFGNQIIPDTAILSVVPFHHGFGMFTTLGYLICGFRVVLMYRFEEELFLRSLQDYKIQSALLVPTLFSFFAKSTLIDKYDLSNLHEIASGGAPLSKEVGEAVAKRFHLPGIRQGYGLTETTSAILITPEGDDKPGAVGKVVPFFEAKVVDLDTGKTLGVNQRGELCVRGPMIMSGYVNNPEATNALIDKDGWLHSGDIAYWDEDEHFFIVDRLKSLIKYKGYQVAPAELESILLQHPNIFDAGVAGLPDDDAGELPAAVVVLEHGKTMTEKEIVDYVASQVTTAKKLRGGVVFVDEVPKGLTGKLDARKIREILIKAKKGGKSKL
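Purified P. pyralis luciferase (10nM final) with 10uM D-luciferin and 10uM ATP (Km levels) in 50mM Tris acetate pH 7.5, 10mM Mg acetate, 0.01% Tween-20, 0.05% BSA; qHTS 6-point titration, ~60 µM downward; luminescence read.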
Rab9 prom act: activators of Rab9 promoter; Huh7 Rab9 promoter-luciferase reporter, luminescence, 24 h; 2.8% of 320,000 active; Potency, µM (titrated, usually from 9.22 µM), without a hit: top-dose activation, negative = inhibition, usual class: activators; also: % of control where 0% means no effect; nearly all actives have a fitted effect of over 60% in size
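Steps: seed 1500 Huh7 Rab9-luc cells per well, rest 2 h at 37 °C; add compound in DMSO; incubate 24 h; add luciferase reagent, 10 min ambient; read luminescence.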
The depositor's hits bear a star; ? = inconclusive; · = no result given; [ ] = dose if it differs, or a comment. Calls follow the shape of the dose curve; as a rule, active = well fitted curve in the direction sought with a large enough effect; inconclusive = small, poorly fitted or top-dose-only effect, or another doubt; inactive = no such curve, though single readings can be large; an effect the other way counts as inactive or inconclusive. Potency is read from the fitted curve at half-maximal effect.

SMILES | SMN2 splice enh | ELG1 genotox | p53 reactivation | NPC1 prom act | FLuc modulator | Rab9 prom act
Cc1cc2nn(-c3ccc(F)cc3)nc2cc1N | · | 1.6µM* | · | 2.5µM* | 0.76µM* | 3.2µM*
Clc1ccc(-c2nc3n(n2)Cc2ccccc2-3)cc1 | 0.5µM* | ? | ? | 3.2µM* | 0.54µM* | 1.6µM*
NS(=O)(=O)c1ccc(Nc2nc(-c3ccc(O)cc3)cs2)cc1 | ? | 1% | 5% | -1% | -5% | -2%
O=C(Nc1ccc(C(=O)O)cc1)/C(=C\c1ccc2c(c1)OCO2)NC(=O)c1ccc(Br)o1 | 16% | 4% | 1% | -1% | -12% | 0%
Cc1ccc(NC(=O)C(Cc2ccccc2)NS(=O)(=O)c2ccc3c(c2)c(=O)n(C)c(=O)n3C)c(C)c1 (stereo not given) | -14% | · | · | · | 1% | ·
CC(=O)C1CCCN(C(=O)c2ccc3oc(CCc4ccccc4)nc3c2)C1 (stereo not given) | · | ? | ? | ? | ? | 2.5µM*
Cc1cc(C)c(NS(=O)(=O)c2ccc(-c3cnc(C4CC4)o3)cc2)c(C)c1 | · | · | · | · | -19% | ·
COc1cccc(CN(C)Cc2c(O)ccc3ccccc23)c1 | · | 0% | 6% | 3% | 11µM* | 0%
Cc1cccc(C(=O)NC2(C(F)(F)F)N=C(c3ccccc3)N(C3CCCCC3)C2=O)c1 (stereo not given) | 0% | · | · | · | 1% | ·
Cc1ccccc1Nc1ncnc2c1c(-c1ccccc1)cn2-c1ccc(F)cc1 | · | · | · | · | 3% | ·
CCOC(=O)c1ccc(CSc2nnc(N)s2)cc1 | ? | 23µM* | ? | ? | 17µM* | ?
CCCOc1ccc(C(=O)Nc2ccc(S(=O)(=O)Nc3onc(C)c3C)cc2)cc1 | -24% | 17% | 2% | 3% | 8.5µM* | 2%
Nc1nc2c(-c3ccc(Br)cc3)nnn2c2ccccc12 | · | 12µM* | · | 1µM* | 0.43µM* | 0.63µM*
Cc1ccc(Nc2cc(C(=O)NCCCN3CCOCC3)c3ccccc3n2)cc1C | · | 0% | 7% | 16% | 12µM* | -4%
COc1ccc(CC(=O)Nc2nc(C)cs2)cc1 | 5% | 5% | 3% | 6% | -8% | 7%
COc1cc2c(cc1OC)C(c1ccc(-c3ccccc3Cl)o1)=NCC2 | -38% | 11% | 13% | 17% | 2.1µM* | -2%
O=C(Nc1nccs1)c1ccc(-c2ccc(Cl)cc2)o1 | 11µM* | ? | 4% | 1.4µM* | 0.21µM* | 1µM*
O=C(OCc1nnc(-c2ccc(Cl)cc2)o1)C12CC3CC(CC(O)(C3)C1)C2 | 12% | ? | 10% | 2.8µM* | 5.4µM* | 2.2µM*
O=C(Nc1ccc2c(c1)OCCO2)c1ccc(NC(=O)C2CCCO2)cc1 (stereo not given) | -5% | 5% | -3% | 14% | 12µM* | 22%
Cc1ccc(S(=O)(=O)c2nc(-c3cccs3)oc2N2CCC(C(N)=O)CC2)cc1 | · | 0% | -8% | · | · | ·
CCn1ccc(C(=O)Nc2ccsc2C(=O)OC)n1 | · | -4% | -16% | -1% | -6% | 6%
COc1cccc(CN2CC(C(=O)NCCSc3nnnn3C)CCC2=O)c1 (stereo not given) | · | -3% | -3% | 0% | -1% | 3%
Cc1ccc2nc(C)cc(N/N=C/c3cccc(O)c3)c2c1 | · | -2% | -23% | -1% | 0% | -1%
O=C(COc1ccc2ccccc2c1)NNC(=O)Cc1cccc2ccccc12 | -16% | 1% | 0% | -5% | 3% | 0%
C[C@@H]1CC=C[C@H]2[C@H]1C(=O)N(Cc1ccccc1)[C@H]2c1ccc(-c2cc3ccccc3s2)cc1F | · | ? | ? | ? | 1.7µM* | ?
SMILES | SMN2 splice enh | ELG1 genotox | p53 reactivation | NPC1 prom act | FLuc modulator | Rab9 prom act
Cn1c(=O)n(C)c2cc(NC(=O)CSc3nc4ccccc4c(=O)[nH]3)ccc21 | · | ? | 7% | 0% | ? | 6%
Cc1ccccc1-c1nnc(SCc2ccccc2)o1 | 14µM* | 15µM* | ? | ? | 8.5µM* | ?
CN(C)c1ccc(/C=C2/C=C(c3ccc4c(c3)CCCC4)OC2=O)cc1 | · | 0% | 2% | -5% | -19% | -4%
CCOC(=O)CN1C(=O)S/C(=C/c2cc(C)n(-c3ccccn3)c2C)C1=O | -6% | 17% | 27% | ? | 6µM* | 4µM*
COc1ccccc1OCC(=O)NCCC1=CCCCC1 | 12% | 0% | -5% | -2% | 2% | -5%
O=C(NCc1ccncc1)Nc1ccc2c(c1)OCO2 | · | 7% | 12% | -1% | ? | ?
O=C(COC(=O)c1ccccc1Cl)Nc1cccnc1Cl | · | 2% | 5% | 0% | ? | 0%
COc1ccc(-c2c(C)c3ccc(O)cc3oc2=O)cc1 | · | 13%[9.26 µM] | 29% | ? | 15µM* | 14%
O=C(Nc1nncs1)c1ccc2c(c1)OCO2 | · | ? | 14% | 23% | 15µM* | 30%
O=C(CCCOc1ccc(Cl)cc1)N1CCOCC1 | 18% | ? | ? | -1% | -18% | -5%[1.84 µM]
Cc1csc(NC(=O)C2=NN(c3ccccc3)C(=O)CC2)n1 | -5% | 0% | -2% | -2% | -2% | 0%
O=C(O)CN1C(=O)/C(=C\c2cccc(OCc3ccccc3F)c2)SC1=S | · | 5% | 13% | 8% | 21µM* | -3%
COc1ccc(OC)c(NC(=O)COCc2cc(-c3ccc(F)cc3)on2)c1 | · | · | · | · | -3% | ·
O=C(NCc1cccc(Cl)c1)c1ccc2c(c1)OCCO2 | · | 11% | ? | 19% | ? | 24%
Cc1cc(C)cc(NC(=O)CCc2c(C)nc3c(c2C)c(=O)n(C)c(=O)n3C)c1 | -18% | · | · | · | -3% | ·
Clc1nnc(NN=C2CCCC2)c2ccccc12 | -9% | 2% | ? | -6% | ? | 1%
CCN(CC(=O)NCc1ccc(F)cc1)C(=O)c1ccc(COc2ccccc2)cc1 | · | -1% | 23% | ? | 17µM* | ?
CCN1C(=O)CC(N2CCN(c3ccc(Cl)cc3)CC2)C1=O (stereo not given) | -9% | -7% | -2% | -6% | 3% | 2%
COc1ccc(C(=O)Nc2ccc(Nc3ccccc3)cc2)cc1[N+](=O)[O-] | · | -11% | · | -6% | 1% | -1%
CCc1nn(CC(=O)NC2CC2)c(=O)c2cc3ccccc3n12 | · | · | · | · | 6% | ·
O=C(O)COc1ccccc1/C=N/NC(=O)c1cc(-c2ccc(Cl)cc2)nc2ccccc12 | · | 0% | -3% | -1% | 0.95µM* | -2%
